Laboratory results as given in article PMC5540273 (PLoS ONE, 2017).

Legend:
Settings in all cases: concentration: 1 μM, replicates: in singlicate; n = 1
[1] = system: T1, DLK
T1 construct: gene MAP3K12

[2] = system: T2, DMPK2
T2 construct: gene CDC42BPG

[3] = system: DMPK
[4] = system: T3, DRAK1
T3 construct: gene STK17A

[5] = system: T4, DRAK2
T4 construct: gene STK17B

[6] = system: DYRK1A
[7] = system: DYRK1B
[8] = system: DYRK2
[9] = system: EGFR
[10] = system: EIF2AK1
[11] = system: EPHA1
[12] = system: EPHA2
[13] = system: EPHA3
[14] = system: EPHA4
[15] = system: EPHA5
[16] = system: EPHA6
[17] = system: EPHA7
[18] = system: EPHA8
[19] = system: EPHB1
[20] = system: EPHB2
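Further: KINOMEscan kinase panel screen.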

Row | Compound | %Inh [1] [%] | %Inh [2] [%] | %Inh [3] [%] | %Inh [4] [%] | %Inh [5] [%] | %Inh [6] [%] | %Inh [7] [%] | %Inh [8] [%] | %Inh [9] [%] | %Inh [10] [%] | %Inh [11] [%] | %Inh [12] [%] | %Inh [13] [%] | %Inh [14] [%] | %Inh [15] [%] | %Inh [16] [%] | %Inh [17] [%] | %Inh [18] [%] | %Inh [19] [%] | %Inh [20] [%]
1 | O=C(NCc1cccs1)c1cc(C(=O)c2c(Cl)cccc2Cl)c[nH]1 [GW823670] | 0 | 4 | 6 | 4 | 0 | 0 | 16 | 0 | 0 | 0 | 0 | 0 | 1 | 4 | 0 | 0 | 0 | 4 | 4 | 0
2 | COc1cc2ncn(-c3cc(OCCCc4ccccc4)c(C(N)=O)s3)c2cc1OC [GSK205189] | 0 | 0 | 0 | 0 | 0 | 7 | 0 | 0 | 15 | 1 | 0 | 0 | 0 | 3 | 1 | 5 | 5 | 17 | 4 | 0
3 | O=C1NC(=O)C(c2ccccc2)=C1Nc1cccc(O)c1 [SB-390534] | 0 | 0 | 0 | 5 | 0 | 25 | 0 | 0 | 7 | 0 | 24 | 0 | 8 | 0 | 0 | 10 | 16 | 0 | 0 | 0
4 | Cc1nn2c(=O)cc(N3CCOCC3)nc2n1Cc1cccc(Cl)c1Cl [GSK2342769] | 12 | 0 | 0 | 0 | 0 | 26 | 29 | 0 | 25 | 0 | 10 | 10 | 0 | 21 | 0 | 18 | 0 | 6 | 0 | 0
5 | COc1ccc(-c2cc3c(C)nc(N)nc3n([C@H]3CC[C@H](OCCO)CC3)c2=O)cn1 | 0 | 0 | 8 | 16 | 14 | 0 | 0 | 0 | 12 | 8 | 13 | 0 | 0 | 12 | 11 | 11 | 0 | 0 | 0 | 0
6 | COc1cccc(C2=C(N(C)c3ccccc3)C(=O)NC2=O)c1 [SB-334865] | 4 | 0 | 0 | 0 | 0 | 4 | 0 | 0 | 36 | 0 | 0 | 4 | 0 | 16 | 0 | 0 | 5 | 7 | 18 | 14
7 | O=C(Nc1n[nH]c2nc(-c3ccccc3)c(Br)cc12)C1CC1 [SB-708998] | 17 | 0 | 0 | 5 | 0 | 8 | 0 | 1 | 1 | 34 | 23 | 27 | 0 | 11 | 3 | 9 | 0 | 15 | 23 | 9
8 | CCS(=O)c1ccc(-c2coc3ccc(-c4nnc(C)o4)cc23)cc1 (stereo not shown) | 30 | 0 | 6 | 0 | 0 | 0 | 7 | 0 | 5 | 0 | 5 | 13 | 4 | 0 | 4 | 12 | 0 | 0 | 0 | 0
9 | COC(=O)c1c(-c2ccccc2)c2cc(Br)ccc2c(=O)n1Cc1ccc(S(C)(=O)=O)cc1 | 0 | 5 | 0 | 3 | 0 | 20 | 45 | 44 | 5 | 13 | 0 | 22 | 0 | 33 | 16 | 45 | 24 | 23 | 14 | 21
10 | O=C(NCCNc1ccnc(Nc2ccc(F)cc2)n1)Nc1ccc2c(c1)OCO2 [GSK1379882] | 5 | 11 | 0 | 10 | 0 | 7 | 0 | 23 | 0 | 0 | 15 | 0 | 0 | 0 | 0 | 0 | 0 | 0 | 18 | 0
11 | COc1ccc(-c2coc3ccc(-c4nnc(SCc5cccc(C#N)c5)o4)cc23)cc1 | 1 | 0 | 0 | 2 | 7 | 5 | 0 | 2 | 0 | 30 | 7 | 3 | 2 | 25 | 21 | 26 | 0 | 0 | 0 | 5
12 | FC(F)(F)c1ccc(-c2ncn(CCCN3CCOCC3)c2-c2ccncc2)cc1 [SB-217780] | 0 | 1 | 28 | 15 | 6 | 6 | 0 | 25 | 19 | 10 | 6 | 5 | 0 | 12 | 0 | 7 | 0 | 0 | 0 | 0
13 | COc1cc2ncn(-c3cc(OCc4ccncc4)c(C(N)=O)s3)c2cc1OC [GSK336313] | 0 | 12 | 0 | 0 | 0 | 13 | 19 | 23 | 24 | 0 | 21 | 0 | 12 | 0 | 0 | 0 | 4 | 0 | 7 | 0
14 | Cc1cc(Nc2nc(-c3cccc(C)n3)nc3ccccc23)ccn1 [GW872411] | 0 | 2 | 0 | 0 | 0 | 0 | 2 | 0 | 0 | 0 | 0 | 0 | 18 | 0 | 0 | 0 | 0 | 0 | 0 | 0
15 | COC(=O)c1c(-c2ccccc2)c2cc(C)ccc2c(=O)n1Cc1ccccc1 | 0 | 0 | 0 | 0 | 0 | 0 | 6 | 0 | 0 | 0 | 0 | 0 | 14 | 61 | 0 | 75 | 0 | 0 | 0 | 2
16 | COc1ccc(-c2cc3c(C)nc(N)nc3n([C@H]3CC[C@H](O)CC3)c2=O)cn1 | 5 | 0 | 0 | 0 | 0 | 0 | 4 | 0 | 0 | 0 | 12 | 8 | 0 | 0 | 0 | 0 | 0 | 0 | 0 | 0

Row | Compound | %Inh [1] [%] | %Inh [2] [%] | %Inh [3] [%] | %Inh [4] [%] | %Inh [5] [%] | %Inh [6] [%] | %Inh [7] [%] | %Inh [8] [%] | %Inh [9] [%] | %Inh [10] [%] | %Inh [11] [%] | %Inh [12] [%] | %Inh [13] [%] | %Inh [14] [%] | %Inh [15] [%] | %Inh [16] [%] | %Inh [17] [%] | %Inh [18] [%] | %Inh [19] [%] | %Inh [20] [%]
17 | CCC(=O)c1c(-c2ccccc2)c2cc(Cl)ccc2c(=O)n1Cc1cc(S(C)(=O)=O)n(CC(F)F)n1 | 0 | 0 | 0 | 0 | 0 | 0 | 13 | 17 | 1 | 0 | 2 | 0 | 7 | 2 | 0 | 2 | 0 | 0 | 0 | 0
18 | OCCCNc1nccc(-c2c(-c3cccc(C(F)(F)F)c3)nn3cc(C(F)(F)F)ccc23)n1 [GW630813] | 37 | 39 | 0 | 0 | 0 | 26 | 0 | 0 | 26 | 0 | 5 | 0 | 5 | 0 | 0 | 0 | 0 | 0 | 0 | 0
19 | CC(C)(C)c1ccc(C(=O)Nc2cn3cc(-c4ccccc4)ccc3n2)cc1 | 0 | 0 | 0 | 0 | 0 | 0 | 0 | 37 | 5 | 0 | 0 | 0 | 6 | 6 | 0 | 0 | 0 | 0 | 11 | 0
20 | Nc1ncnc2c1ncn2-c1ccc(Cl)cc1 [AH2635] | 27 | 12 | 0 | 17 | 0 | 0 | 0 | 2 | 15 | 0 | 0 | 12 | 0 | 0 | 0 | 0 | 0 | 3 | 9 | 0
21 | COc1cc(OC)cc(-c2cc3cnc(N)nc3nc2NC(=O)NC(C)(C)C)c1 | 4 | 0 | 16 | 0 | 0 | 0 | 16 | 0 | – | 4 | 28 | 0 | 0 | 0 | 0 | 0 | 0 | 0 | 0 | 0
22 | COc1cc2nccc(Nc3cccc(Oc4ccccc4)c3)c2cc1OC.Cl [GW284543] | 24 | 0 | 0 | 2 | 26 | 6 | 0 | 11 | 40 | 0 | 10 | 0 | 12 | 0 | 0 | 0 | 0 | 6 | 11 | 0
23 | CCc1nc(-c2cccc(C)c2)c(-c2ccncc2)s1 | 0 | 79 | 0 | 0 | 0 | 0 | 0 | 0 | 0 | 9 | 0 | 17 | 4 | 6 | 2 | 0 | 0 | 0 | 8 | 2
24 | CCC(=O)c1c(-c2ccccc2)c2cc(Cl)ccc2c(=O)n1Cc1cc(C(=O)NC2CC2)n(C)n1 | 49 | 0 | 0 | 0 | 3 | 0 | 48 | 2 | 0 | 0 | 4 | 3 | 8 | 26 | 0 | 38 | 11 | 4 | 7 | 4
25 | COC(=O)c1c(-c2ccccc2)c2cc(Br)ccc2c(=O)n1Cc1ccc(NC(=O)CCC(=O)O)cc1 | 0 | 0 | 0 | 0 | 0 | 9 | 48 | 8 | 0 | 12 | 24 | 0 | 4 | 12 | 7 | 31 | 5 | 12 | 5 | 7
26 | Cc1cccc(-c2cc(-c3c[nH]nc3-c3ccccn3)ccn2)c1 [GW679395] | 13 | 1 | 0 | 0 | 0 | 24 | 0 | 0 | 31 | 0 | 38 | 7 | 0 | 22 | 0 | 13 | 0 | 13 | 33 | 17
27 | Cc1nnc(-c2ccc3ncn(-c4ccc(S(C)=O)cc4)c3c2)o1 (stereo not shown) | 0 | 0 | 1 | 3 | 18 | 0 | 26 | 7 | 0 | 0 | 0 | 0 | 5 | 46 | 17 | 50 | 1 | 0 | 1 | 15
28 | COc1cc(Nc2nccc(N3CCC(NC(=O)C(C)c4ccc(Cl)cc4)C3)n2)cc(OC)c1OC (stereo not shown) [GSK1379757] | 29 | 8 | 0 | 0 | 0 | 9 | 0 | 0 | 23 | 0 | 4 | 23 | 0 | 22 | 0 | 18 | 2 | 14 | 0 | 0
29 | Cc1ccccc1COc1cc(-n2cnc3cc(Cl)ccc32)sc1C(N)=O [GW813349] | 0 | 2 | 0 | 0 | 1 | 15 | 34 | 19 | 2 | 6 | 9 | 6 | 0 | 0 | 0 | 0 | 0 | 0 | 14 | 19
30 | CCc1ccc(-c2ccc3c(c2)-c2nn(C)cc2S(=O)(=O)N3C)cc1 | 0 | 0 | 0 | 0 | 0 | 0 | 0 | 0 | 0 | 0 | 4 | 25 | 0 | 0 | 0 | 0 | 0 | 0 | 0 | 0
31 | Cl.c1ccc(Cn2cnc3cc(Nc4ncnc5ccccc45)ccc32)cc1 [GW272142] | 6 | 11 | 0 | 0 | 0 | 17 | 2 | 21 | 20 | 0 | 4 | 0 | 0 | 12 | 0 | 10 | 0 | 10 | 0 | 0
